From PubChem BioAssay
Hits are enriched below; roughly 3.1% of the tested compounds scored in any of these assays.
Anthrax LF inh2: Bacillus anthracis LF protease inhibitors, primary screen, biochemical, multiplex microsphere, MLPCN library; Lethal factor (Bacillus anthracis), P15917; multiplex microsphere protease cleavage assay; inhibition, % at 10 µM; 360,000 compounds, 0.12% hits
Target sequence (P15917 whole entry, looked up): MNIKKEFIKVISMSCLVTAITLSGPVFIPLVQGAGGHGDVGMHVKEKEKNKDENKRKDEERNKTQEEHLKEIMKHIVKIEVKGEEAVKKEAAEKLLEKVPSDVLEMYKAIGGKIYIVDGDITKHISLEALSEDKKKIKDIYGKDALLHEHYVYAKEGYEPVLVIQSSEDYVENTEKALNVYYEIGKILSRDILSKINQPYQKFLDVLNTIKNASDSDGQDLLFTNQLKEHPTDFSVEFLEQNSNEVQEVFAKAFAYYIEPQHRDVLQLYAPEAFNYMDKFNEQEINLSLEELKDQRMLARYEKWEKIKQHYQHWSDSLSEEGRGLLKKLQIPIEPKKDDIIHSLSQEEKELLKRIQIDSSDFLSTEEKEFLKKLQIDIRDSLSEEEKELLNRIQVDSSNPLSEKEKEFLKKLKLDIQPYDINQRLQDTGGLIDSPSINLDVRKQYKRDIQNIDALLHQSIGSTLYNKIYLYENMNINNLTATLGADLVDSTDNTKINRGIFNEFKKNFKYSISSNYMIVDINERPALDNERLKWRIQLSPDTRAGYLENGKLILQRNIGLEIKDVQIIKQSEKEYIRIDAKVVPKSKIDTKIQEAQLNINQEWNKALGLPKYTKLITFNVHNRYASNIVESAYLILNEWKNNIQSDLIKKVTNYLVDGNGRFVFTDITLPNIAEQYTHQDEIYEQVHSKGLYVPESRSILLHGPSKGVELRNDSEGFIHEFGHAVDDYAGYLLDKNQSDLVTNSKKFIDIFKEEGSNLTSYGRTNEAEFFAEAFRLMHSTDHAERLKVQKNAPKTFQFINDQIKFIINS
Bead autofluor: flagged as autofluorescent in microsphere protease counterscreen; fluorescence intensity (test concentration not listed); 360,000 compounds, 3.1% hits; compound autofluorescence counterscreen, microsphere flow cytometry; stronger effect = higher value; AID 624483; in the data active = fluorescence intensity above about 16000; inconclusive = no clear call, values can overlap the other calls
BoNT A protease: BoNT/A light chain protease inhibitors, primary screen, biochemical, flow cytometry, MLPCN library | Botulinum neurotoxin type A light chain protease (Clostridium botulinum A str. ATCC 3502) | multiplex microsphere protease substrate cleavage | inhibition, % at 10 µM | 360,000 compounds, 0.17% hits | AID 588499, 2011
SSB-PriA inh: inhibitors of Klebsiella pneumoniae PriA binding to SSB C-terminal tail, primary screen, biochemical, AlphaScreen | 430,000 compounds, 0.6% hits | AlphaScreen SSBct-PriA binding, biotinylated peptide | inhibition, % at 33 µM; in the data active = inhibition mostly above about 37%, no sharp cut-off; inactive = mostly below about 20%
BoNT F protease: BoNT/F light chain protease inhibitors, primary screen, biochemical, flow cytometry, MLPCN library. Multiplex microsphere protease cleavage assay. inhibition, % at 10 µM. 360,000 compounds, 0.22% hits; in the data active = inhibition above about 35%, passing the limit was not always enough; inconclusive = no clear call, values can overlap the other calls
A number is an active result. Cut-off read from the data, not from the text of the source, unless noted: active = inhibition above about 30%; inconclusive = no clear call, values can overlap the other calls; inactive = below that.

How did CC(C)n1nnc(-c2ccc(C(=O)Nc3nc(-c4ccccn4)cs3)cc2)n1 do in these assays?
SSB-PriA inh: 74.4

How did Cc1ccc(-c2nnn(CC(=O)N(c3ccccc3)C(C(=O)NCC3CCCO3)c3ccc(Cl)cc3)n2)cc1 (stereo not given) do in these assays?
Anthrax LF inh2: inactive; Bead autofluor: inactive; BoNT A protease: inactive; SSB-PriA inh: inactive; BoNT F protease: inactive

How did O=C(CSc1nc2ccccc2c(=O)n1CC1CCCO1)NCc1ccccc1 (stereo not given) do in these assays?
Anthrax LF inh2: inactive; Bead autofluor: inactive; BoNT A protease: inactive; SSB-PriA inh: inactive; BoNT F protease: inactive

Results for COc1ccc(N(C(=O)C(C)C)S(=O)(=O)c2ccc(Cl)cc2)cc1 ?
Anthrax LF inh2: inactive; Bead autofluor: 16342; BoNT A protease: inactive; SSB-PriA inh: inactive; BoNT F protease: inactive

Results for CCn1cc(C(=O)OCC(=O)Nc2cccc(S(=O)(=O)N3CCOCC3)c2)c(=O)c2ccc(C)nc21 ?
Anthrax LF inh2: inactive; Bead autofluor: 16363; BoNT A protease: inconclusive; SSB-PriA inh: inactive; BoNT F protease: inactive

How did O=C(CC1CCCC1)Nc1nc(CSCc2ccc(F)cc2)cs1 do in these assays?
SSB-PriA inh: inactive

How did CCOC(=O)c1oc2ccc(S(=O)(=O)N3CCOCC3)cc2c1C do in these assays?
Anthrax LF inh2: inactive; Bead autofluor: 16344; BoNT A protease: inconclusive; SSB-PriA inh: inactive; BoNT F protease: inactive

How did COc1ccccc1-c1cc(C(=O)NCCc2ccccc2)no1 do in these assays?
Anthrax LF inh2: inactive; Bead autofluor: inactive; BoNT A protease: inactive; SSB-PriA inh: inactive; BoNT F protease: inactive

How did COc1ccc(NC(=O)CC(Cc2ccccc2)C(=O)O)cc1 (stereo not given) do in these assays?
Anthrax LF inh2: inactive; Bead autofluor: 22709; BoNT A protease: inactive; SSB-PriA inh: inactive; BoNT F protease: inactive

Results for CC(=O)Nc1cccc(NC(=O)c2cccc(S(=O)(=O)N3CCN(Cc4ccccc4)CC3)c2)c1 ?
SSB-PriA inh: inactive

How did OCCNc1nc(-c2ccccc2)c2cc(Cl)ccc2n1 do in these assays?
Anthrax LF inh2: inactive; Bead autofluor: inactive; BoNT A protease: inactive; SSB-PriA inh: inactive; BoNT F protease: inactive

Results for O=C(CCSCCc1ccccn1)Nc1ccccn1 ?
Anthrax LF inh2: inactive; Bead autofluor: inactive; BoNT A protease: inactive; SSB-PriA inh: inactive; BoNT F protease: inactive

How did CCCN1CCCc2cc(CCNS(=O)(=O)c3ccc(OC)c(Cl)c3)ccc21 do in these assays?
SSB-PriA inh: 44

How did Nc1nc(-c2ccccn2)nc2ccc(Cl)cc12 do in these assays?
SSB-PriA inh: 116.0

Results for COc1ccc(Cl)cc1NC(=O)C(=O)NCC1CCN(C(=O)c2ccncc2)CC1 ?
SSB-PriA inh: inactive

What do the screens show for `Cc1ccc2nc(N3CCN(S(=O)(=O)c4ccc5c(c4)OCCO5)CC3)c(C#N)cc2c1`?
Anthrax LF inh2: inactive; Bead autofluor: inactive; BoNT A protease: inactive; SSB-PriA inh: inactive; BoNT F protease: inactive

How did COc1ccc(N2CCN(C(=O)C3CCC(Cn4c(=S)[nH]c5ccccc5c4=O)CC3)CC2)cc1 (stereo not given) do in these assays?
Anthrax LF inh2: inactive; Bead autofluor: 17035; BoNT A protease: inactive; SSB-PriA inh: inactive; BoNT F protease: inactive

What do the screens show for `COc1ccc(Cl)c2sc(NCc3ccco3)nc12`?
SSB-PriA inh: inactive

What do the screens show for `O=C(CSc1nnc2scc(-c3ccc(Cl)cc3)n12)NCc1ccco1`?
Anthrax LF inh2: inactive; Bead autofluor: 25480; BoNT A protease: inactive; SSB-PriA inh: inactive; BoNT F protease: inactive

Results for COC(=O)c1ccc(NC(=S)N2CCN(Cc3cccc(C)c3)CC2)cc1 ?
Anthrax LF inh2: inactive; Bead autofluor: 21917; BoNT A protease: inactive; SSB-PriA inh: inactive; BoNT F protease: inactive

What do the screens show for `Oc1cc(Nc2ccccc2)cc2cccnc12`?
Anthrax LF inh2: inactive; Bead autofluor: inactive; BoNT A protease: inactive; SSB-PriA inh: 65; BoNT F protease: inactive

Results for C/C(=C\C(=O)Nc1cc(C)on1)c1ccccc1 ?
Anthrax LF inh2: inactive; Bead autofluor: 22891; BoNT A protease: inactive; SSB-PriA inh: inactive; BoNT F protease: inactive

What do the screens show for `O=C(Nc1csc(-c2ccc(Oc3ccc(-c4nc(NC(=O)c5nc6ccccc6s5)cs4)cc3)cc2)n1)c1nc2ccccc2s1`?
SSB-PriA inh: inactive

What do the screens show for `O=C(NC[C@@](O)(c1ccccc1)C1CC1)Nc1cccs1`?
SSB-PriA inh: inactive

What do the screens show for `CN(C)S(=O)(=O)c1ccc(C(=O)Nc2ccccc2F)cc1`?
Anthrax LF inh2: inactive; Bead autofluor: 16551; BoNT A protease: inactive; SSB-PriA inh: inactive; BoNT F protease: inactive

What do the screens show for `Nc1cc2c([N+](=O)[O-])cccc2o1`?
Anthrax LF inh2: inactive; Bead autofluor: inactive; BoNT A protease: inactive; SSB-PriA inh: inactive; BoNT F protease: 38

What do the screens show for `N#Cc1nc(COc2ccc(Br)cc2)oc1N1CCCCCC1`?
Anthrax LF inh2: inactive; Bead autofluor: inactive; BoNT A protease: inactive; SSB-PriA inh: inactive; BoNT F protease: inactive

What do the screens show for `COc1coc(C(=O)Nc2nc(-c3ccccn3)cs2)cc1=O`?
SSB-PriA inh: 87.4

Results for O=C(NCCCn1ccnc1)C(=O)NCC1OCCN1S(=O)(=O)c1ccc(Cl)cc1 (stereo not given) ?
Anthrax LF inh2: inactive; Bead autofluor: inactive; BoNT A protease: inactive; SSB-PriA inh: 61; BoNT F protease: inactive

Results for Cc1cc(OCCn2cc(C(N)=NO)c3ccccc32)ccc1Cl ?
SSB-PriA inh: inactive

Results for O=C(CSCc1ccccc1)N(Cc1ccsc1)Cc1ccco1 ?
SSB-PriA inh: inactive

How did COCC(=O)Nc1ccc(Nc2ccc(C)nn2)cc1 do in these assays?
SSB-PriA inh: inactive

What do the screens show for `CCN(CC)C(=O)c1ccc2c(=O)n(Cc3ccc4c(c3)OCO4)c(=S)[nH]c2c1`?
Anthrax LF inh2: inactive; Bead autofluor: inactive; BoNT A protease: inactive; SSB-PriA inh: inactive; BoNT F protease: inactive

What do the screens show for `O=C(C[C@H](Sc1cccc2cccnc12)c1ccc(OC(F)F)cc1)c1ccco1`?
SSB-PriA inh: 83

Results for CN1C(=O)C(O)(CC(=O)c2cccnc2)c2ccccc21 (stereo not given) ?
Anthrax LF inh2: inactive; Bead autofluor: 23918; BoNT A protease: inactive; SSB-PriA inh: inactive; BoNT F protease: inactive

What do the screens show for `CCN(CC)CCN1C(=O)c2oc3ccc(F)cc3c(=O)c2C1c1ccncc1` (stereo not given)?
Anthrax LF inh2: inactive; Bead autofluor: inactive; BoNT A protease: inactive; SSB-PriA inh: inactive; BoNT F protease: inactive

What do the screens show for `O=C(NCC#CCOc1ccc2c(c1)OCO2)C1COc2ccccc2O1` (stereo not given)?
SSB-PriA inh: inactive

How did CS(=O)(=O)n1nc(-c2ccc(Cl)cc2)nc1SCc1ccccc1 do in these assays?
Anthrax LF inh2: inactive; Bead autofluor: 24875; BoNT A protease: inactive; SSB-PriA inh: inactive; BoNT F protease: inactive

What do the screens show for `O=C(NCc1cccnc1)c1sc2ccccc2c1Cl`?
Anthrax LF inh2: inactive; Bead autofluor: 24841; BoNT A protease: inconclusive; SSB-PriA inh: inactive; BoNT F protease: inactive
